HP1b chromo inh: blocks HP1-beta chromodomain binding to methylated histone tails | AID 540317 | Potency, µM (top dose mostly 114 µM), for inactives: top-dose activity change, negative = inhibition, hits mostly inhibitors | AlphaScreen HP1-beta / biotin-H3K9me3 peptide binding | P83916 | actives 0.56% (n = 390,000); note: nearly all actives have a fitted effect of over 70% in size
Target sequence (P83916 whole entry, looked up): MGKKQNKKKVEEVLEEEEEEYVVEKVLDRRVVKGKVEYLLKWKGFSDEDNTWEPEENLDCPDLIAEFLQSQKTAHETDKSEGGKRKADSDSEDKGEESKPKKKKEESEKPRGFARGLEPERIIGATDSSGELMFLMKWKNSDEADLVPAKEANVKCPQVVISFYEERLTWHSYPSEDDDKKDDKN
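Compound inhibition of the preformed complex between 50 nM HP1-beta and 50 nM biotinylated H3K9me3 peptide was read by AlphaScreen. Buffer was PBS pH 7.4 with 0.01% Tween-20. Incubations ran 30 min at room temperature, with 10 ug/mL donor/acceptor beads.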
JMJD2A Tudor inh: JMJD2A Tudor domain (human) inhibition | O75164 | AlphaScreen JMJD2A-Tudor / H3K4me3 peptide binding | Potency, µM (top dose mostly 114 µM), for inactives: at the highest dose activity change, negative = inhibition, most hits filed as inhibitors | actives 4.4% (n = 390,000); note: % is set by controls: 0 for no effect and ±100 for the full control effect; nearly all actives have a fitted effect of over 50% in size
L3MBTL1 inh: inhibitors of human L3MBTL1; Q9Y468; Potency, µM (top dose mostly 57.1 µM), for the others: at the highest dose activity, negative = inhibition, actives largely listed as inhibitors; AID 485360; actives 0.66% (n = 230,000); AlphaScreen L3MBTL1–H3K9me1 peptide binding; note: % is set by controls: 0 for no effect and ±100 for the full control effect; nearly all actives have a fitted effect of over 60% in size
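L3MBTL1 (50 nM) pre-complexed 30 min with biotinylated H3(1-15)K9me1 peptide (75 nM), then compounds added for 30 min at room temperature; AlphaScreen streptavidin donor/nickel chelate acceptor beads (10 ug/mL final) read after 30 min dark incubation.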
G9a block: G9a (human) methyltransferase inhibition | Q96KQ7 | G9a H3K9 monomethylation, AlphaScreen, 2 h | Potency, µM (titrated, usually from 102 µM), without a hit: top-dose activity, negative = inhibition, actives largely listed as inhibitors | actives 8.8% (n = 350,000) | AID 504332; note: % is set by controls: 0 for no effect and ±100 for the full control effect; nearly all actives have a fitted effect of over 75% in size
Target sequence (Q96KQ7 913-1193 limits assumed): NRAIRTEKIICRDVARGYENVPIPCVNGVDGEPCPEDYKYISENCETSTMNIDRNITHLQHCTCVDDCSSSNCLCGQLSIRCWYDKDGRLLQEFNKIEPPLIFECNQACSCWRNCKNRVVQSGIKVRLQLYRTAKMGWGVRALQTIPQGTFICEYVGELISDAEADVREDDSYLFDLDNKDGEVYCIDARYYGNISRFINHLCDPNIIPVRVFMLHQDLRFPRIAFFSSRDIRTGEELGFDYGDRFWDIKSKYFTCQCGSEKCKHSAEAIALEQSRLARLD
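AlphaScreen detection with an anti-monomethyl H3K9 antibody quantified product after a 2 h room-temperature reaction containing 500 nM biotinylated H3K9 peptide, 20 µM SAM and 20 nM enzyme, which had been preincubated 15 min with compound.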
BAZ2B block: inhibitors of human BAZ2B bromodomain; AlphaScreen BAZ2B-H3K14Ac peptide displacement; actives 4.4% (n = 360,000); Q9UIF8; Potency, µM (titrated, usually from 114 µM), for inactives: top-dose activity change, negative = inhibition, hits mostly inhibitors; note: % is set by controls: 0 for no effect and ±100 for the full control effect; nearly all actives have a fitted effect of over 60% in size
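In this displacement format the biotinylated H3(5-23) peptide acetylated at Lys14 serves as ligand at 50 nM, with BAZ2B at 50 nM in PBS pH 7.4 containing 0.01% Tween-20. Donor and acceptor beads are 10 ug/mL final.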
Numbers without * were called inactive; ? = inconclusive; · = no result shown; ! = not confirmed by another sample; [ ] = remark or other dose. Sampled rows, rich in hits. Any-hit rate of the full collection: about 11%. Calls come from the whole dose curve; as a rule, active = well fitted inhibition curve with a large enough effect; inconclusive = small, poorly fitted or top-dose-only effect; inactive = no such curve, though single readings can be large or run the other way. Potency is the fitted concentration of half-maximal effect.

SMILES	HP1b chromo inh	JMJD2A Tudor inh	L3MBTL1 inh	G9a block	BAZ2B block
O=[N+]([O-])c1ccc(-c2nn(-c3ccccc3)cc2/C=N/n2c(-c3cccs3)n[nH]c2=S)cc1	33.1%	-22.1%	·	·	0.9%
Cc1ccc(C2CC(c3cccs3)=NN2C(=O)c2ccco2)o1 (stereo unspecified)	-5.4%	?	-13.5%	35.5µM*	?
O=C(COC(=O)c1ccccc1Br)NCC1CCCCC1	23.4%	14.4%	4.0%	·	·
COC(=O)c1sc(-c2ccc(C(C)(C)C)cc2)cc1NC(=O)c1ccccc1C(=O)O	53.6%	-26.4%	·	-49.7%	79.4µM*
CCCC(C)c1nnc(NC(=O)CN2C(=O)c3ccccc3C2=O)s1 (stereo unspecified)	4.1%	-3.0%	4.6%	7.94µM*	?
O=C(NNS(=O)(=O)c1ccc([N+](=O)[O-])cc1)c1ccncc1	-25.2%	-2.8%	·	39.8µM*	-21.1%
N#Cc1ccsc1NC(=O)C1CCN(C(=O)c2ccc(Cl)cc2)CC1	20.2%	-17.2%	4.5%	50.1µM*	-33.6%
Cc1cccc(NC(=O)CSc2nc3ccc(NC(=O)COc4ccc(Cl)cc4)cc3s2)c1	26.0%	-16.2%	·	-24.9%[59 µM]	-13.9%
CCn1c(SCC(=O)N/N=C/C=C/c2ccco2)nc2ccccc21	-9.1%	?	35.5µM*	6.31µM*	44.7µM*
Cc1ccc(S(=O)(=O)NCCC(=O)Oc2ccc3ccc(=O)oc3c2)cc1	8.5%	-16.0%	2.4%	10.8%[59 µM]	-3.4%
O=c1c2ccccc2cnn1Cc1n[nH]c(=S)n1-c1cc(Cl)cc(Cl)c1	21.3%	25.1µM*	-0.4%	0.398µM*	-34.2%
COc1ccccc1CNS(=O)(=O)c1ccc2c(c1)CC(C)N2C(C)=O (stereo unspecified)	25.4%	-9.6%	·	1.1%[59 µM]	0.9%
Cc1ccnc(NC(c2ccncc2)c2c(C)[nH]c3ccccc23)c1 (stereo unspecified)	20.7%	-16.2%	-3.9%	10µM*	?
CN(c1nccc(=O)[nH]1)C1CCN(c2nc3ccccc3n2Cc2ccc(F)cc2)CC1	·	·	·	-30.1%[12.7 µM]	·
CSc1ccccc1NC(=O)c1ccc(N2CC3CC(C2)c2cccc(=O)n2C3)c(NC(=O)c2cccnc2)c1 (stereo unspecified)	27.9%	-5.7%	·	70.8µM*	-19.2%
N#CC1=C(S)N(c2ccccc2)C(c2cccs2)NC1=O (stereo unspecified)	7.3%	-19.6%	15.1%	?	-21.9%
Cc1cccc(NC(=O)N2CCC3(CC2)Oc2ccccc2C(=O)N3Cc2ccccc2F)c1C	31.5%	-12.7%	·	12.4%[59 µM]	-13.7%
COc1ccc(Cn2nnnc2C(c2ccccc2)N2CCN(c3ccccc3)CC2)cc1 (stereo unspecified)	6.5%	?	·	·	·
O=C(CCn1cnc(-c2ccccc2)c1-c1ccccc1)N/N=C/c1ccccc1O	?	25.1µM*	-0.2%	44.7µM*	?
COc1ccc(O)c(-c2nc3ccccc3c(=O)n2Cc2ccccc2)c1	·	79.4µM*	·	·	·
COc1ccc2c(c1)CC(C(=O)NCCN1CCN(c3cccc(Cl)c3)CC1)CO2 (stereo unspecified)	5.9%[57 µM]	?	·	?	?
CC(C)N1CCc2c(sc(NC(=O)c3ccc4ccccc4c3)c2C(N)=O)C1	46.6%	21.6%	·	22.2%	-12.8%
Cc1ccc(C(=O)c2coc3c2C(=O)C(=O)c2ccccc2-3)cc1	-25.2%	?	·	39.8µM*	?
CN1CCN(c2ncc3nc(-c4cc(F)cc(F)c4)c(=O)n(CCC#N)c3n2)CC1	·	·	·	3.9%[0.501 µM]	·
O=C(Nc1cc(S(=O)(=O)N2CCOCC2)ccc1N1CCCC1)c1ccc2c(c1)S(=O)(=O)c1ccccc1C2=O	3.98µM*	?	-12.8%	·	?
SMILES	HP1b chromo inh	JMJD2A Tudor inh	L3MBTL1 inh	G9a block	BAZ2B block
O=C(CCS(=O)(=O)c1ccc(Br)cc1)NCCc1ccccc1	?	39.8µM*	·	50.1µM*	?
COc1ccc(-c2nnc(NC(=O)C3=COCCO3)o2)cc1	15.5%	-9.7%	-14.8%	-24.5%[59 µM]	28.2µM*
CCOC(=O)c1c(Nc2ccccc2)nnc(-c2ccccc2)c1-c1ccccc1	16.9%	-28.7%	·	-44.4%[59 µM]	-30.4%
O=C(NC(=S)Nc1cc(S(=O)(=O)N2CCOCC2)ccc1O)c1ccco1	?	-23.4%	5.8%	10µM*	-30.8%
CC(Sc1nnc(Cc2ccccc2)n1C)C(=O)NC1CC1 (stereo unspecified)	35.8%	-1.0%	-2.4%	?	9.2%
CCCCNC(=S)N1CCN(CC)CC1	?	44.7µM*	6.6%	·	50.1µM*
O=C(COc1ccc(Br)cc1)Nc1ccccc1N1CCCC1	31.7%	1.4%	-2.2%	44.7µM*	-19.4%
COc1ccc2nc(-c3ccco3)c(-c3ccco3)nc2c1	-18.7%	?	·	?	50.1µM*
Cc1ccc2cc3c(N)c(C(=O)Nc4c(C)[nH]c(=O)[nH]c4=O)sc3nc2c1	32.8%	-28.1%	-3.3%	10µM*	?
COc1ccccc1C(=O)Nc1nnc(S(=O)(=O)N2CCCCC2)s1	75.6%	-3.4%	·	19.5%	-18.7%
Cn1c(SCC(=O)N2CCCc3ccccc32)ncc(C(=O)Nc2ccccc2)c1=O	57.1%	0.0%	·	1.8%[59 µM]	3.1%
COc1ccc(C2=NN(c3nc(C(=O)O)cs3)C(O)(C(F)(F)F)C2)c(OC)c1 (stereo unspecified)	73.2%	0.7%	-22.7%	-27.7%	50.1µM*
CSc1oc(-c2ccco2)nc1S(=O)(=O)c1ccccc1	16.5%	-29.6%	-15.9%	31.6µM*	-4.7%
O=C(OCCc1cc2ccccc2c(=O)o1)c1ccc(C(F)(F)F)cc1	101.4%	23.7%	24.9%	10.0%[0.501 µM]	47.0%
COc1cc(/C=N/NC(=Nc2ccc(C)cc2)c2nc3ccccc3s2)ccc1O	0.0%	?	·	14.1µM*	44.7µM*
CCOC(=O)N1CCN(S(=O)(=O)c2ccc(C(=O)N(CCN(C)C)c3nc4c(C)cccc4s3)cc2)CC1	-5.8%	?	·	44.7µM*	?
CCOC(=O)c1c(C)[nH]c(C)c1S(=O)(=O)N1CCC(C(=O)N2CCN(c3cccc(C)c3C)CC2)CC1	8.1%	-35.3%	·	-34.0%[59 µM]	-33.2%
O=C(c1ccc(C(F)(F)F)cc1)N1CCC(c2noc(-c3ccc(S(=O)(=O)N4CCCC4)cc3)n2)CC1	33.0%	-15.4%	·	-0.4%[59 µM]	-11.9%
O=C(O)CSc1nnc(Cc2ccccc2)n1-c1ccccc1	44.3%	-20.8%	15.1%[11.4 µM]	11.2µM*	-6.7%
c1coc(-c2nc3cc4ccccc4cc3nc2-c2ccco2)c1	7.94µM*	7.94µM*	·	·	·
Cc1nc(N)sc1-c1csc(Nc2ccccc2)n1	-38.4%	?	-1.8%	?	50.1µM*
Cc1ccc(C)c(CN2C(=O)c3ccccc3S(=O)(=O)c3ccc(C(=O)N4CCCCC4)cc32)c1	15.7%	-19.9%	·	-36.4%[59 µM]	?
O=C(NC(=S)NNC(=O)c1cc2ccccc2cc1O)c1ccco1	1.0%	44.7µM*	?	·	6.6%
CCOC(=O)CN1C(=O)S/C(=C/c2cccc([N+](=O)[O-])c2O)C1=O	?	-10.5%[11.4 µM]	·	35.5µM*	?
